Source: PubChem
Hits are enriched below; roughly 8.8% of the tested compounds scored in any of these assays.
HT1080 IDH1KD tx: qHTS for induction of synthetic lethality in tumor cells producing 2HG: qHTS for the HT-1080-IDH1KD cell line | HT-1080 IDH1 knockdown viability, ATP luminescence, 48 h | AID 686971, 2013 | Potency, µM (highest dose often 46.1 µM), inactives show at the highest dose activity, negative = toxicity, actives largely listed as cytotoxic | 2% of 360,000 active;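 note: potency is the fitted concentration of half-maximal effect; 0% = DMSO wells and -100% = cell-free medium wells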
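Viability of IDH1-knockdown HT-1080 fibrosarcoma cells was assessed by CellTiter-Glo after 48 h at 37 °C with titrated compound; concentration-effect curves were classified by fit quality and response size.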
KB-3-1 tox: qHTS assay for MDR1-selective chemotherapeutics: Primary screen using the parental adenocarcinoma cell KB-3-1 | KB-3-1 viability, CellTiter-Glo ATP luminescence, 72 h | Potency, µM (top dose mostly 46.1 µM), usual class: cytotoxic | 1.4% of 400,000 active | AID 1347075, 2019; note: potency is the fitted concentration of half-maximal effect; nearly all actives have a fitted effect of over 60% in size
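KB-3-1 cells, DMEM (no phenol red) + 10% FBS; compound by pin transfer, 72 h, 37 °C. Readout: CellTiter-Glo luminescence after 10 min. Data normalized, curve-fitted.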
HT1080NT lethal: qHTS for induction of synthetic lethality in tumor cells producing 2HG: qHTS for the HT-1080-NT fibrosarcoma cell line | HT-1080-NT fibrosarcoma viability, CellTiter-Glo ATP luminescence, 48 h | Potency, µM (titrated, usually from 46.1 µM), without a hit: at the highest dose activity, negative = less viability, most hits filed as cytotoxic | 1.6% of 360,000 active;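 note: NT is the 2HG producing partner of a matched IDH1 knockdown line; potency is the fitted concentration of half-maximal effect; 0% = DMSO-treated cells and -100% = media-only wells without cells; nearly all actives have a fitted effect of over 55% in size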
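HT-1080-NT; 750 cells/well; 5% FBS RPMI; 48 h compound, 37 degrees C; CellTiter-Glo luminescence; curve fitting and curve-class assignment.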
KB-V1 MDR tox: qHTS assay for MDR1-selective chemotherapeutics: Primary screen using the drug-selected MDR subline cells KB-V1; KB-V1 MDR cells viability, CellTiter-Glo, 72 h; Potency, µM (titrated, usually from 46.1 µM), actives largely listed as cytotoxic; 3.4% of 400,000 active; AID 1347076, 2019; note: potency is the fitted concentration of half-maximal effect; nearly all actives have a fitted effect of over 60% in size
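Luminescent ATP read-out (CellTiter-Glo, 10 min) measures survival of drug-selected KB-V1 MDR cells after 72 h, 37 degrees C compound exposure. Medium: phenol-red-free DMEM, 10% FBS. Values from fitted concentration-response curves.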
IL1B secr inh: qHTS for Inhibitors of Inflammasome Signaling: IL-1-beta AlphaLISA Primary Screen. 4.7% of 360,000 active. AID 743279, 2014. THP-1 LPS/ATP IL-1B secretion, AlphaLISA, 16 h; hits give low values. activity change, % at 57.5 µM; in the data active = activity change below about -50%; inconclusive = mostly about -30% to -49%
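THP-1 cells pretreated 1 hr with compounds (up to 57.5 uM final), then stimulated with LPS (250 ng/mL final) plus ATP (1.25 mM final); secreted IL-1B measured by AlphaLISA after 16 hr, decreased signal indicating inhibition.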
Numbers without * were called inactive; i = inactive; ? = inconclusive; . = no result shown. Unless noted, calls come from the whole dose curve; as a rule, active = well fitted curve in the direction sought with a large enough effect; inconclusive = small, poorly fitted or top-dose-only effect, or another doubt; inactive = no such curve, though single readings can be large; an effect the other way counts as inactive or inconclusive. Unless noted, % is set by controls: 0 for no effect and ±100 for the full control effect.

SMILES | HT1080 IDH1KD tx | KB-3-1 tox | HT1080NT lethal | KB-V1 MDR tox | IL1B secr inh
CCOC(=O)Cn1nc(NC(=O)c2cc(OC)cc(OC)c2)cc1C | 2.0% | i | 0.5% | i | -2.7
CCN(CC)S(=O)(=O)c1ccc(NC(=O)Nc2cccc(C(F)(F)F)c2)cc1 | ? | 9.2µM* | ? | 13µM* | -88.8*
CC(C)[C@H](NC(=O)c1c(F)cccc1F)C(=O)Nc1cccc(Br)c1 | -0.8% | i | 0.3% | i | 12.9
O=C(NCC1CCCO1)C(=O)NCC(c1ccco1)N1CCN(c2ccccc2)CC1 (stereo not drawn) | -16.9% | i | 0.0% | 20.6µM* | 2.8
COCc1cc(/C=N\NC(=O)Cc2ccc(Cl)cc2)ccc1OC | 1.4% | i | 2.1% | i | 9.2
CC1(C(=O)NCc2cccc3ccccc23)CCN1C(=O)C1(c2ccccc2)CCCC1 (stereo not drawn) | ? | i | ? | ? | -51.6*
CN1OC[C@@H]2CN(Cc3cc(Cl)cc(Cl)c3)[C@H](c3cccc(-c4ccc(C#N)cc4)c3)C[C@@H]21 | -0.7% | ? | -7.1% | i | ?
Cc1ccc(C)c(Cn2nc(-c3ccccc3)ccc2=O)c1 | -28.9% | i | ? | i | -74.9*
CC1CCCN(S(=O)(=O)c2ccc(NC(=O)CN3C(=O)NC(C)(c4ccccc4)C3=O)cc2)C1 (stereo not drawn) | -3.3% | i | -3.6% | i | -51.9*
Nc1nc(CSc2ccc(Cl)cc2)nc(N2CCCCC2)n1 | -4.2% | i | -14.3% | ? | -58.9*
CCCC(=O)N/C(N)=N/c1nc(C)c2cc(C)ccc2n1 | -15.6% | 18.4µM* | 1.7% | i | -20.4
Cc1ccc2ccccc2c1CSc1nc(N)nc2c1ncn2CC(C)C | ? | i | -9.3% | 20.6µM* | ?
Clc1ccc(CN=C(Nc2ccccc2)NC2CCCCC2)cc1 | 16.4µM* | ? | 20.6µM* | ? | .
Cc1ccc(-n2c(=O)c3cccnc3n2CC(=O)Nc2cccc(C)c2C)cc1 | . | i | . | i | .
CC(C)NC(=S)NC(=O)c1ccc(-c2ccccc2)cc1 | -17.1% | ? | -2.0% | ? | -56.9*
CCCc1cc(=O)oc2cc3oc(C)c(C)c3cc12 | 3.6% | i | 10.9% | 14.6µM* | 1.9
COc1cccc(-c2cc(C(=O)Nc3cc(OC)c(OC)c(OC)c3)on2)c1 | . | 9.2µM* | . | ? | .
COc1cccc(C(=O)/C=C/Nc2ccc(S(=O)(=O)Nc3cccc(C(C)=O)c3)cc2)c1 | -16.3% | i | -8.2% | ? | -28.1
COc1ccc(NC(=O)c2sc3ncnc(N4CCN(c5ccccn5)CC4)c3c2C)cc1Cl | 1.1% | ? | -9.6% | i | ?
COc1cc2c(c(OC)c1OC)-c1ccc(SC)c(=O)cc1C(NC(=O)c1ccccc1)CC2 (stereo not drawn) | ? | 0.0092µM* | ? | 0.731µM* | ?
O=C(c1ccccc1F)N1CCN(Cc2nc3sc4c(c3c(=O)[nH]2)CCCC4)CC1 | -13.2% | i | -8.3% | ? | -7.2
Cc1ccc2c(c1)[C@H]1[C@H](CO2)[C@H](c2ccccc2)[C@]2(C)C(=O)Nc3ccc(Cl)cc3C(=O)N12 | ? | ? | -17.3% | ? | ?
Cc1ccc(C)c(NC(=O)CN2C(=O)C3(SCC(=O)N3c3ccc(C)c(C)c3)c3ccccc32)c1 (stereo not drawn) | . | ? | . | i | .
